DAX1 inh-1 – DAX1 (NR0B1) inhibition, primary screen | HEK293T StAR-luciferase reporter, SF-1/DAX-1 repression relief | AID 652010 | inhibition, % at 6.8 µM | actives 1.1% (n = 370,000);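 active = inhibition above the mean over all tested compounds plus 3 SD, cut at about 3.6% in these data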;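 note: 0% = DAX-1 cells with DMSO and 100% = cells lacking DAX-1 with DMSO; higher inhibition means more luminescence from relief of DAX-1 repression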
hcDAF12 agonist – H. contortus DAF-12 activation, primary screen; actives 1.4% (n = 370,000); HEK293 hcDAF-12 lit1-tk-luc reporter, luminescence; 0% DMSO, 100% Δ7-dafachronic acid; AID 652067; activation, % at 6.8 µM;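 active = activation above the mean of all tested compounds plus 3 SD, cut at about 5.5% in these data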;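 note: 100% = response to 3 µM Δ7-dafachronic acid high control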
ssDAF12 agonist – activates DAF-12 receptor from parasite S. stercoralis. HEK293 ssDAF-12/GRIP1 lit1-tk-luc reporter, luminescence; % of 3 µM dafachronic acid response. activation, % at 6.8 µM. actives 1% (n = 370,000). AID 652126;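 active = activation above the mean over all tested compounds plus 3 SD, cut at about 0.9% in these data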;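 note: 0% = DMSO-only wells and 100% = 3 µM delta7-dafachronic acid wells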
DAX1 inh-2 – NR0B1 (DAX1) inhibition; P51843; HEK293 Gal4-DAX1 luciferase reporter, luminescence; inhibition, % at 6.75 µM; actives 0.99% (n = 340,000); AID 504766;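 active = inhibition above the mean over all tested compounds plus 3 SD, cut at about 4.2% in these data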;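 note: 0% = DAX1-transfected cells with DMSO and 100% = empty-vector control cells with DMSO; inhibition shows as a rise in luminescence from relieved DAX1 repression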
hgDAF-12 ag – agonists of H. glycines DAF-12 nuclear receptor; HEK293 GAL4-hgDAF12 UAS-luciferase reporter, agonist luminescence; normalized to butyrate control; activation, % at 6.8 µM; actives 1.8% (n = 370,000); AID 687014;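 active = activation above a cutoff set at the mean of all screened compounds plus 3 SD, cut at about 10% in these data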;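 note: 0% = DMSO wells and 100% = sodium butyrate wells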
SMARCA2 act – increases SMARCA2 function in MMTV reporter cells. MG213 cells, MMTV-luciferase reporter, dexamethasone, overnight. activation, % at 9.1 µM. actives 1% (n = 370,000). AID 652017; in the data active = activation above about 7.8%;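 note: 0% = vehicle wells and 100% = reference activator wells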
LXRb hcDAF ctr – activates human LXR-beta, counter-screen for hcDAF-12 agonists; shares compounds with hcDAF12 agonist; HEK293 Gal4-LXR tk-luc reporter, luminescence, 24 h; normalized: DMSO 0%, positive control 100%; activation, % at 6.8 µM; 3,400 tested, under 10 active;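 active = mean percent activation of the reporter above a cutoff set as the average over tested compounds plus their standard deviation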
Target sequence (P55055 whole entry, looked up, the tested form may be a part): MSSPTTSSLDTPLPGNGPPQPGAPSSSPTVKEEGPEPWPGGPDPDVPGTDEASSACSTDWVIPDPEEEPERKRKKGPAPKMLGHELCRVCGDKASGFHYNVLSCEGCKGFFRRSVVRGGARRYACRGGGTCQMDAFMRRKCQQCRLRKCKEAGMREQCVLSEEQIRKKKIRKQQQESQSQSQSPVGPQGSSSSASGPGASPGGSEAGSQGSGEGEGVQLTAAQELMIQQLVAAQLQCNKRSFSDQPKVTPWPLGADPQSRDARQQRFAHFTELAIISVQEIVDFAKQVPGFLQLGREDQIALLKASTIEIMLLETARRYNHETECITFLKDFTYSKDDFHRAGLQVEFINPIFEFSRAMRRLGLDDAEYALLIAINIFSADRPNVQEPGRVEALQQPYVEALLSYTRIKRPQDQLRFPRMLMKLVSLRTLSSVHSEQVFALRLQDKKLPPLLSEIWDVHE
hcDAF12 conf – hcDAF-12 agonism, confirmation assay | actives 61% (n = 3,400) | activation, % at 6.8 µM | shares compounds with hcDAF12 agonist | HEK293 hcDAF-12 lit1-tk-luc reporter, luminescence; % of Δ7-dafachronic acid response | AID 743032;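 active = mean activation across triplicate tests above the threshold derived from the earlier primary screen, cut at about 5.5% in these data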;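 note: 0% = DMSO only wells and 100% = 3 µM Δ7-dafachronic acid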
hgDAF12 conf – hgDAF-12 agonism, confirmation assay | shares compounds with hgDAF-12 ag | HEK293 GAL4-hgDAF12 luciferase reporter, agonist mode; percent of butyrate response | activation, % at 6.8 µM | actives 80% (n = 3,300) | AID 743050;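 active = mean activation over triplicate wells above the hit cutoff derived from the earlier primary screen, cut at about 11% in these data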;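 note: 0% = DMSO low control and 100% = 2 mM sodium butyrate high control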
LXRb DAF12 ctr – counter-screen for DAF-12 agonists: agonists of human LXR-beta | shares compounds with hgDAF-12 ag | AID 743051 | HEK293 Gal4-LXR luciferase reporter, 24 h | 3,300 tested, under 10 active | activation, % at 6.8 µM;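 active = mean activation of the triplicate above a set limit carried over from the primary screen, none filed active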
Active calls of the source: *; · = not tested or not shown. Most compounds without a hit are left out; they make up all but 4.8% or so of the library.

SMILES	DAX1 inh-1	hcDAF12 agonist	ssDAF12 agonist	DAX1 inh-2	hgDAF-12 ag	SMARCA2 act	LXRb hcDAF ctr	hcDAF12 conf	hgDAF12 conf	LXRb DAF12 ctr
CN(C)CCCNC(=O)C[C@H]1C[C@H](C(=O)N2CCCCC2)[C@@]2(CCc3ccccc3)c3[nH]c4cc(-c5ccco5)ccc4c3CCN2C1=O	0	0	0	0	-1	-4	·	·	·	·
O=C(NCCc1ccc(Cl)cc1)c1cccc(S(=O)(=O)N2CCCC2)c1	0	0	-1	-1	1	0	·	·	·	·
Cc1c(Cl)cccc1NC(CC(=O)c1ccccc1)C(=O)OCC(=O)c1cccs1 (stereo not given)	1	2	0	-1	1	7	·	·	·	·
COc1ccc(C(=O)ON=C2CCN(c3ccc([N+](=O)[O-])cc3)CC2)cc1	-1	0	-1	1	0	0	·	·	·	·
COc1ccc(C(C(=O)Nc2ccc3c(c2)OCCO3)n2c(=O)c(-c3ccco3)nc3ccccc32)cc1 (stereo not given)	0	5	1	·	3	-1	·	·	·	·
CCOC(=O)c1c(C)oc2c1c(C(c1cccnc1)N1CCCCC1)c(O)c1ccccc12 (stereo not given)	3	11*	1.8*	4	14*	7	1	6.8*	5	0
Cc1ccc(S(=O)(=O)N2C3CCCCC3O[C@H]2CC(=O)OCc2ccccc2)cc1 (stereo not given in full)	0	-2	-1	·	-1	-5	·	·	·	·
COCCNC(=O)c1cc(-c2ccc3c(c2)OCO3)on1	2	3	0	1	10	-1	·	·	·	·
CC(C)c1ccc(C2OCCCO2)cc1	0	0	-1	-1	-3	-3	·	·	·	·
O=C(CCc1nnc(C2CCCCC2)o1)NCCCOc1cccnc1	0	0	-2	-1	-2	2	·	·	·	·
Cc1[nH]c2ccccc2c1/C=C/c1nc2ccccc2c(=O)[nH]1	4.4*	6.9*	0	2	14*	4	1	5.8*	18*	1
CCOc1ncccc1C(=O)OCC(=O)Nc1ccc(-c2nc3ccc(C)cc3s2)cc1	4.4*	7.5*	1.0*	1	18*	2	2	5.7*	18*	1
Nc1nc(Nc2ccc(Cl)cc2)nc2ccccc12	2	14*	2.5*	-1	14*	6	2	12*	22*	1
COc1ccc(C(=O)N(C)[C@H]2C[C@H]3c4[nH]c5cccc(-c6ccccc6)c5c4CCN3C[C@H]2[C@H](C)O)cc1	-1	-1	-1	·	0	-6	·	·	·	·
CC(=O)Nc1ccc(/C=N/N2C(=O)NC(C)(c3ccc(OC(F)F)cc3)C2=O)cc1 (stereo not given)	0	-1	-1	2	-2	-4	·	·	·	·
CN(C)/C=C/C(=O)c1ccc(Cl)cc1	1	-1	-2	-1	1	-1	·	·	·	·
O=C(Nc1ccc2cn[nH]c2c1)c1ccccc1F	3.9*	7.8*	1	2	14*	6	1	5	16*	1
O=C(CCN1CCC(c2cccs2)=N1)c1cccs1	1	0	-1	·	7	2	·	·	·	·
Cc1ccc(-c2onc3ccc(C(=O)O)cc23)cc1	4	9.4*	1.0*	-3	19*	4	1	8.7*	23*	1
CC1C(=O)N(Cc2cn(CCC3OCCO3)nn2)CCS(=O)(=O)N1Cc1ccc(-c2ccc(Cl)c(Cl)c2)cc1 (stereo not given)	-1	-4	-1	-2	-1	-5	·	·	·	·
Cc1cc2nn(-c3ccc(F)cc3)nc2cc1N	4.0*	14*	1.4*	3	18*	0	2	16*	24*	1
COC(=O)c1ccc(N=NNc2cccc(Br)c2)cc1	3	7.9*	0	0	15*	0	1	7.1*	16*	0
Oc1[nH]c2ccccc2c1C=Nc1ccccc1	3	8.3*	1.6*	13*	21*	0	1	8.9*	24*	1
COc1ccc(C)c2sc(=NC(=O)c3ccccc3)n(C)c12	2	10*	0	1	3	1	2	13*	·	·
CC(/C=C\C=C\c1ccccc1)=N\NC(=O)c1cncc(Br)c1	0	0	0	0	1	1	·	·	·	·
SMILES	DAX1 inh-1	hcDAF12 agonist	ssDAF12 agonist	DAX1 inh-2	hgDAF-12 ag	SMARCA2 act	LXRb hcDAF ctr	hcDAF12 conf	hgDAF12 conf	LXRb DAF12 ctr
Cc1ccccc1NC(=O)c1cc2ccccc2o1	2	7.7*	0	3	14*	6	1	9.2*	16*	1
Nc1c(C(=O)Nc2ccccc2)nnn1-c1ccc2c(c1)OCCO2	3	8.8*	1.8*	-1	14*	-1	1	8.1*	16*	1
Cc1ccc(/C(N)=N/OC(=O)c2ccco2)cc1	4.2*	7.8*	1.2*	0	14*	6	1	5	19*	1
N#Cc1ccc(C(=O)Nc2ccc3ccccc3c2)cc1	1	7.9*	1	-1	20*	3	1	5	22*	1
Cc1c(CNCCC2=CCCCC2)c(C(=O)O)c(C)n1Cc1ccccc1	1	-2	-1	-1	-2	-2	·	·	·	·
O=C(Nc1cccc(-c2nnc(-c3ccccc3)o2)c1)C1CC1	0	-3	-2	-1	4	1	·	·	·	·
O=C(Nc1nc2ccccc2[nH]1)c1ccccc1OC(F)F	3	13*	1	-2	14*	4	2	14*	14*	1
Cc1cc2cc3c(cc2nc1SCc1ccccn1)OCCO3	-1	-2	0	0	0	3	·	·	·	·
COc1ccc(S(=O)(=O)Nc2ccccc2OC)cc1NC(=O)c1cc2ccccc2oc1=O	3	7.7*	0.9*	2	14*	3	1	4	10	0
O=C(NCCCN1CCCC1)c1ccc(CS(=O)(=O)c2c(Cl)cccc2Cl)o1	0	0	-1	0	-3	-2	·	·	·	·
Cc1sc(NC(=O)c2ccco2)nc1-c1ccccc1	3	7.8*	1	4	14*	6	1	7.9*	18*	1
COc1ccccc1C1c2[nH]c3ccccc3c2CCN1Cc1cnc(C)s1 (stereo not given)	0	4	1	0	-1	1	·	·	·	·
